Out of some 47,000 compounds screened, about 2,000 (4.3%) were called active. The list comes from a sample in which actives are over-represented; it also holds similar structures and randomly drawn compounds. Values without a mark were called inactive. No stated cut-off is given here; in the data, active means inhibition above about 30%; inactive means the rest.

The target in the test is Ubiquitin carboxyl-terminal hydrolase 8 (Homo sapiens) (UniProt P40818). In words: blocks human USP8 ubiquitin-rhodamine cleavage (AID 1645853). To be noted: purified USP8, Ub-rhodamine cleavage fluorescence, 30 min; at 20 µM; stronger effect = higher value.
Chain of Ubiquitin carboxyl-terminal hydrolase 8 (Homo sapiens) (P40818 whole entry, looked up): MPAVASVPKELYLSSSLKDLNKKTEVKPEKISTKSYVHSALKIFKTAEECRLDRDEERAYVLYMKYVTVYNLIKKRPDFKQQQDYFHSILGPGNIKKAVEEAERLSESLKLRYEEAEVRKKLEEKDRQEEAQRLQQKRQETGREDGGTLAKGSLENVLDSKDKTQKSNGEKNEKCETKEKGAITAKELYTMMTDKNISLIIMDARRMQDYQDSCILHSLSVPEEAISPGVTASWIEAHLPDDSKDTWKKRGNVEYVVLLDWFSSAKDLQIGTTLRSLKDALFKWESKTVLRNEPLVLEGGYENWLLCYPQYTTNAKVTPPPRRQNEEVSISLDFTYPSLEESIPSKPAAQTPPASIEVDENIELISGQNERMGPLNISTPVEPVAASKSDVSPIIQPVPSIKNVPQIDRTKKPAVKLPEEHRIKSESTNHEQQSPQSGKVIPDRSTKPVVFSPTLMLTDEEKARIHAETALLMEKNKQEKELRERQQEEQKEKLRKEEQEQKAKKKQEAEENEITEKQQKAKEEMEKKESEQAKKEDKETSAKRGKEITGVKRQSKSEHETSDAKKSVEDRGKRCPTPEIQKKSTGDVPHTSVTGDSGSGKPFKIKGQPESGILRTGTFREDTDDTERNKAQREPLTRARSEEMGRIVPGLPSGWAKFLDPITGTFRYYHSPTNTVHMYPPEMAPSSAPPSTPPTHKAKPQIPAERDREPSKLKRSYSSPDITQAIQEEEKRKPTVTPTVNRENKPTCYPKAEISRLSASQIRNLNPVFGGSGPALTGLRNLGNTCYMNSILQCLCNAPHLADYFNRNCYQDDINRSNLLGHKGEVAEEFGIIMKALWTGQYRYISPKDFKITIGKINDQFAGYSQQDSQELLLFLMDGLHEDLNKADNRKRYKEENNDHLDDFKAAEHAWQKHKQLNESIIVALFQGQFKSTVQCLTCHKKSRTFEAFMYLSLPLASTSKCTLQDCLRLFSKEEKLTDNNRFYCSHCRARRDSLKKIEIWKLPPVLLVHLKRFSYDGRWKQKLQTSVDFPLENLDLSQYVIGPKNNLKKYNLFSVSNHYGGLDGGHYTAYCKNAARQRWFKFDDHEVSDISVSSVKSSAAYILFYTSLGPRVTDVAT
As for `CC(C)N(C(=O)CSc1nc2ccc([N+](=O)[O-])cc2s1)C(C)C`, the inhibition was 49.5% (active).
For `Cn1nc(C(=O)Nc2ccc(F)cc2)c(=O)c2ccccc21`, the inhibition was -3.42%.
For `CCN1C(=O)c2ccccc2Sc2ccc(C(=O)NCc3ccc(OC)cc3OC)cc21` the value was 4.79%; for `CC1=C(C(=O)Nc2ccc(C)cc2C)C(c2cccs2)n2c(nc3ccccc32)N1` (centres undefined), 31.4% (active).
For `Cc1ccc(-n2c(C)nnc2SCC(=O)NC2CC2)cc1`, the inhibition is 1.76%.
For `O=C(Nc1ccccc1F)NC1CCCN(c2cc(-c3ccncc3)[nH]n2)C1` (centres undefined) the value was -92%.
For the compound `CC(=O)c1ccc(NC(=O)Cn2c(=O)n(-c3ccccc3)c3ncccc32)cc1`, the inhibition was 10.4%.
With `CO\C=C(C(=O)OC)/C(=C\C=C\c1ccccc1)CO`, the inhibition was -79.7%.
For `CCc1cc(=O)n(CC(=O)Nc2cc(C)on2)c(-c2ccccc2)n1`, the inhibition is -44.3%.
For `O=C(CSc1n[nH]c(-c2cccnc2)n1)Nc1ccc(Cl)cc1` the value was -5.47%.
For `Nc1ccccc1-c1nnc(Cc2ccccc2)c(=O)[nH]1` the value was -0.271%; for `Clc1cc2nc(N3CCN(c4ccccn4)CC3)c3nncn3c2cc1Cl`, 75.6% (active); for `O=C(Cc1cccc(F)c1)NC1(c2nc(C3CC3)no2)CCCCC1`, 5.33%.
For the compound `COc1ccccc1CNC(=O)c1c(O)c2cccnc2n(-c2ccccc2)c1=O`, the inhibition was 80.6% (active).
Next, `Cc1cccc(C2=NC3(CCN(CC(=O)Nc4ccccc4C)CC3)NC2=O)c1`: -2.9%; `COc1ccccc1CN1C(=O)c2cc3occc3n2CC1(C)C(=O)NC1CCCCC1` (centres undefined): 13.4%; `Cc1ccc(C(=O)N2C[C@@H]3CCN(c4ncccn4)C[C@@H]3C2)cc1`: -16.6%.
For `CNc1cncc(C2CCCN2C(=O)Cc2ccc3c(c2)OCO3)n1` (centres undefined) the value was -1.13%.
Next, `O=C(Cc1ccc(F)cc1)Nc1ccccc1Cc1ccccc1`: 19.3%; `CCCN1CCN(c2ccc(C(=O)O)cc2NS(=O)(=O)c2cc(F)ccc2F)CC1`: 84.9% (active); `COC(=O)c1cc2sc(Cl)cc2n1Cc1cc(=O)n2ccccc2n1`: -9.48%.
For the compound `COc1cc(CN2CCCC(c3ncc(Cl)cc3S(C)(=O)=O)C2)cc(OC)c1` (centres undefined), the inhibition was -1.79%.
For `COc1cccc(CCNC(=O)Cc2cc(-c3ccc(C)cc3)on2)c1` the value was -12.1%; for `Cc1nn(-c2ccccc2)c(C)c1S(=O)(=O)N1CCN(c2ccccn2)CC1`, -28.5%; for `COc1cccc(CNC(=O)Cn2cnc(S(=O)(=O)N3CCCC3)c2)c1`, 19%.
Next, `COc1ccc(CC(=O)Nc2ccc3c(c2)CN(C(=O)c2ccco2)CC3)cc1`: 33.2% (active).
As to `Cc1ccc(N2CCCS2(=O)=O)cc1NC(=O)Cc1ccc(Cl)cc1`, the inhibition was 15.3%.
For `Cc1cc(NC(C)C)n2ncc(-c3ccc(Cl)cc3)c2n1` the value was -13.7%; for `CCN(C(=O)CSc1nnc(-c2ccncc2)o1)c1ccccc1`, 14.4%; for `Cc1cc(OCC(=O)Oc2ccc(-n3cnnn3)cc2)cc(C)c1Cl`, 44.3% (active).
Next, `Cc1ccc(N2C(=O)CN(S(=O)(=O)c3ccccc3)CC2(C)C(=O)NCCC(C)C)cc1C` (centres undefined): 6.01%; `CN1C[C@H]2C[C@H](C(=O)Nc3ccc4c(c3)OCO4)[C@@H](C1)O2`: 6.94%; `CC(C)c1nnc(NC(=O)C2CC(=O)N(CCc3ccc(F)cc3)C2)s1` (centres undefined): -27.4%.
For `CC(C)Cc1cc(-c2nn3c(-c4ccccc4Cl)nnc3s2)n[nH]1` the value was -0.275%; for `COc1cc2c(cc1OC)C(c1cccs1)N(C(=O)c1ccc3n[nH]nc3c1)CC2` (centres undefined), 6.71%.
For `N#Cc1ccc(-c2nc(CS(=O)(=O)c3ccc(Cl)cc3)no2)cc1`, the inhibition was -6.87%.
For `CCOC(=O)c1cc2c(ccn2C)n1CC(=O)N1CCC(C)CC1` the value was -57.3%; for `CN1[C@@H](CCC(=O)N2CCOCC2)CNC(=O)[C@@H]2[C@H]1CCN2C1CCCCC1`, 2.93%; for `Cn1c(CC2CCN(S(=O)(=O)c3cccnc3)C2)nc2cccnc21` (centres undefined), 13.9%.
Turning to `Cc1nc(CC(=O)Nc2ccc(F)c(F)c2)sc1C(=O)NC1CC1`, the inhibition was 10.3%.
Consider `COCCn1cnc2c1c(=O)n(CC(=O)Nc1c(C)cc(C)cc1C)c(=O)n2Cc1ccccc1`, for which the inhibition is 32.6% (active).
For `Cc1nn(CC(=O)c2cc(C)n(-c3ccc4c(c3)OCO4)c2C)c(C)c1[N+](=O)[O-]`, the inhibition is 58.8% (active).
Next, `COc1ccc(-c2ocnc2C(=O)NCc2ccc(OC)c(OC)c2)cc1`: 3.07%; `Clc1ccccc1C1SCC2=Nc3ccccc3CN21` (centres undefined): -101%.
For `CC1CCN(S(=O)(=O)CC(F)(F)F)Cc2nc3ccccc3n21` (centres undefined) the value was -0.0013%; for `CCN1CCN(c2ccc(NC(=O)C3CCCCC3)cn2)C1=O`, 1.18%; for `Cc1ccc(NCc2cc3c(C)nn(-c4ccccc4)c3[nH]c2=O)cc1C`, 76.5% (active).
For `COc1cccc(C2C3=C(CC(C)(C)CC3=O)Nc3ccccc3N2C(=O)Cc2ccccc2)c1` (centres undefined) the value was 2.23%; for `COCCn1cnc2c(-c3ccccc3)cn(CC(=O)NCc3ccccc3)c2c1=O`, 0.16%.
Consider `O=C(CCOc1ccccc1F)Nc1ccc2c(c1)OCO2`, for which the inhibition was 7.17%.
Next, `COc1cc(C(=O)N(c2ccccn2)C2CCCCC2)cc(OC)c1OC`: -3.54%.
Take `Cc1ccc(NC(=O)CCn2cnc3c2c(=O)n(C)c(=O)n3C)cc1`: the inhibition was -3.63%.
Next, `O=C(Cc1cccc(C(F)(F)F)c1)Nc1cccn2ncnc12`: 2.29%; `Cc1ccc(S(=O)(=O)Oc2cccnc2)c(C)c1F`: 10.5%.
Next, `COc1ccc(CC(=O)Nc2cnc(-c3ccccc3)nc2)cc1`: -7.3%; `CC(C)OC(=O)c1cc2c(ccn2-c2ccc(F)cc2)n1Cc1ccccn1`: 64% (active).
Next, `O=C(NC1CC2(CCOCC2)Oc2ccccc21)c1[nH]ncc1Cl` (centres undefined): 3.95%; `Nc1nc(N2CCCC2)nc2c1CCN(Cc1ccc3ncccc3c1)C2`: -7.44%; `O=C(C1CC1)N1CC[C@@H]2Oc3ccccc3S(=O)(=O)N(Cc3ccccc3)[C@H]2CC1`: -86.6%.
Regarding `O=C(Nc1cc(Cl)ccc1F)c1cnc(-c2ccccc2)nc1-c1ccncc1`, the inhibition is -14%.
In the case of `COc1cccc(-c2cc(C(=O)N3CCN(c4ccc(N5CCOCC5)nn4)CC3)[nH]n2)c1`, the inhibition is -8.45%.
Next, `Cc1ccc(Cn2nccc2NC(=O)c2cc(-c3ccccc3)on2)cc1`: 14.1%; `COc1cccc(CNC(=O)c2nnn(CC(=O)Nc3cc(C)ccc3C)c2N)c1`: 67.9% (active); `COc1ccc(C(=O)NCC(c2cccnc2)S(=O)(=O)c2ccc(C)cc2)cc1OC` (centres undefined): -8.69%.
As for `CCCCN(C)c1ccc2nnc(CCc3nc(-c4cc(OC)cc(OC)c4)no3)n2n1`, the inhibition is 84.8% (active).
For `CCc1ccc(S(=O)(=O)NCC(O)COc2ccc(OC)cc2)cc1` (centres undefined) the value was -1.1%; for `COc1cccc(-c2noc(CN3CCCC3c3cc(OC)ccc3OC)n2)c1` (centres undefined), -12.7%; for `CCOC(=O)c1cc2c(ccn2C)n1CC(=O)Nc1ccc2c(c1)OCCO2`, 32.8% (active).
Turning to `Cc1cc2c(cc1CNC(=O)c1ccc3c(c1)CC(C)O3)OCCCO2` (centres undefined), the inhibition was -4.91%.
For `O=C(COc1ccccc1)Nc1cnc(-c2cccc(Cl)c2)nc1` the value was 60.7% (active).
Next, `COc1ccc(C(=O)N2CCc3cc4ccccc4nc32)cc1OC`: -4.03%.
Next, `O=C(NC1CCN(Cc2ccccc2)CC1)c1cn2c(n1)CCCC2`: -18.5%.
Regarding `Cc1nn(C)c(C)c1CNC(=O)c1cc2cn(C3CCCC3)cc2s1`, the inhibition is -141%.
Next, `COc1cccc(-n2c(=O)[nH]c3c(C(N)=O)nc(-c4ccccn4)nc32)c1`: -282%; `CCOC(=O)c1cc2c(ccn2C)n1CC(=O)N1CCc2ccccc2C1`: -42.9%.
Next, `O=C(CN1CCN(Cc2nc3ccccc3s2)CC1)N1CCc2ccccc21`: -4.14%; `CCC1=N[C@@]2(CC[C@@H]3CN(C(=O)Nc4ccc(CC)cc4)C[C@@H]32)C(=O)N1C`: -21.1%.
For `CS(=O)(=O)c1ccc(CN2CCC3(C/C=C/Cc4ccccc4OCC(=O)NC3)CC2)cc1` the value was -3.81%; for `COc1ccc2nc3c(cc2c1)CN(Cc1ccccc1)C(=O)O3`, 20.1%.
As for `Cc1ccc2cc(CNc3ccccc3)c(=O)n(CC(=O)Nc3ccccc3C)c2c1`, the inhibition is 92.8% (active).
As for `O=C(/C=C/c1ccc(Cl)cc1)Nc1ccc2c(c1)OCCO2`, the inhibition was -8.51%.
Next, `COc1cccc(C2C(C(=O)Nc3ccccc3C)=C(C)Nc3ncnn32)c1OCc1ccccc1` (centres undefined): -22.6%.
`COc1ccc(-c2nc(-c3nnn(Cc4cccc(F)c4)c3C)no2)cc1`: the inhibition was 0.245%.
Next, `Cc1ccc(CC(=O)Nc2nnc(C3CC(=O)N(c4ccc(C)c(C)c4)C3)s2)cc1` (centres undefined): 35.8% (active).
For `COc1ccccc1CNCc1c(C(=O)O)c(C)n(-c2ccccc2)c1C` the value was 27.6%.
As to `O=C(CSc1ccc2nnc(-c3ccccc3)n2n1)N1CCCc2ccccc21`, the inhibition was 29.4%.
`Cc1csc(C2(NC(=O)Cc3cc(C)on3)CCCC2)n1`: the inhibition is 74.9% (active).
For the compound `COc1cc(N2CC[C@@H]3[C@@H](CO[C@H]3CNc3ncccn3)C2)ncn1`, the inhibition was -92.4%.
As to `O=C(NC1CCCCC1)c1ccc2c(=O)nc3c(-c4ccccc4F)n[nH]n3c2c1`, the inhibition is 49.8% (active).

As a reminder, the inhibition is the change of the read-out against control, counted positive when it falls.

The record behind these values is PubChem BioAssay AID1645853 (Buhrlage Lab, Dana-Farber Cancer Institute and Novartis …, 2021).
